CBX7 AlphaScr: CBX7 chromodomain binding inhibitors, primary screen, biochemical, AlphaScreen. actives 1.1% (n = 66,000). Chromobox protein homolog 7 (Homo sapiens), O95931. normalised signal (fraction of DMSO) (no concentration beside the values). AlphaScreen His6-CBX7 / biotin-H3K27me3 peptide binding; active compounds read low; in the data active means normalised signal below about 0.5
Target sequence (O95931 whole entry, looked up): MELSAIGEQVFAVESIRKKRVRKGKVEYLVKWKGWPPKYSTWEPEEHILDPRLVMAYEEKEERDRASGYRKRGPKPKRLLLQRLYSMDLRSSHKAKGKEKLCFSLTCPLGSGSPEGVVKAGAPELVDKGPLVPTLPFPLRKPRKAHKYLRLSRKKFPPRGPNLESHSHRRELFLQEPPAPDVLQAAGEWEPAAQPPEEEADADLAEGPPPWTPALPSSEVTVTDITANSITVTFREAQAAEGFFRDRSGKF
Starred values were filed as active, the others as inactive. The full list was thinned out, with hits kept by preference.

SMILES | CBX7 AlphaScr
O=C1c2cccnc2C(Nc2ccc(Cl)cc2)N1Cc1ccc(F)cc1 (stereo not given) | 0.372*
O=C(Nc1nc(-c2ccc(F)cc2F)cs1)c1cnccn1 | 1.07
CCCn1cc(C2CC(=O)N(c3ccc(Br)cc3)C2=O)c2ccccc21 (stereo not given) | 1.07
O=C(CN1CCCCCC1)Nc1c2c(nc3c1CCC3)CCCC2 | 0.0744*
Cc1ccc2oc(-c3ccc(NC(=O)COc4cc(C)c(Cl)c(C)c4)cc3)nc2c1 | 0.935
CCSc1nnc(-c2ccc3[nH]c(C)c(C)c3c2)n1-c1ccccc1 | 0.936
O=C(Nc1cccnc1)c1cc2n(n1)C(C(F)(F)F)CC(c1ccc(Cl)cc1)N2 (stereo not given) | 0.998
O=C1Nc2ccccc2Oc2cc([N+](=O)[O-])cc(OCCO)c21 | 0.934
Cc1ccccc1-c1nc(CS(=O)(=O)CC(=O)NC(C)CCc2ccccc2)c(C)o1 (stereo not given) | 0.82
O=C(CCCN1C(=O)c2ccccc2C1=O)Nc1c2c(nc3c1CCC3)CCC2 | 1.05
CCCCNC(=O)c1ccc2c(c1)N(Cc1ccccc1)C(=O)c1ccccc1S2(=O)=O | 1.02
Cc1cccc(OCCn2c(NC(=O)c3ccccc3Cl)nc3ccccc32)c1 | 0.34*
COc1ccc(OC)c(C2=NOC(C(=O)Nc3cccc(C(F)(F)F)c3)C2)c1 (stereo not given) | 1.05
CCOc1cc2c(cc1OCC)C1C(C(=O)Nc3ccccc3CC)c3ccccc3C(=O)N1CC2 (stereo not given) | 1.01
Cc1nc2ncccn2c1-c1csc(Nc2ccccc2Cl)n1 | 0.689
CCOC(=O)N1CCC(Nc2c(NC3CCCCCCC3)c(=O)c2=O)CC1 | 1.03
CCn1cnc2cc(NCc3ccc(Br)cc3)ccc21 | 0.956
CCc1ccccc1N(C)S(=O)(=O)c1ccc2[nH]cc(C(=O)N3CCCCC3)c(=O)c2c1 | 0.881
COc1ccc(CCNC2CC(=O)N(c3ccc(Br)cc3)C2=O)cc1OC (stereo not given) | 1.03
N#Cc1nc(COc2ccccc2)oc1NCc1ccc(F)cc1 | 0.877
CCc1cc(-c2n[nH]c(C)c2-c2ccc3c(c2)OCCO3)c(O)cc1O | 0.685
COc1ccc(C(=O)CC2(O)C(=O)N(Cc3ccc(Cl)cc3)c3ccccc32)cc1 (stereo not given) | 0.77
O=C(Nc1ccc(Cc2ccncc2)cc1)c1ncn[nH]1 | 0.0584*
c1cncc(-c2nc3ccccc3[nH]2)c1 | 1.22
Cc1onc(-c2c(F)cccc2Cl)c1C(=O)NCC1COc2ccccc2O1 (stereo not given) | 0.472*
SMILES | CBX7 AlphaScr
Cc1cc(C)cc(NS(=O)(=O)c2ccc3nc(-c4ccccc4)[nH]c3c2)c1 | 0.647
CC(=O)Nc1nc(C)c(-c2csc(Nc3ccc(N)cc3)n2)s1 | 0.469*
CC(C)(CC(=O)NCCN1CCN(c2ccccc2F)CC1)CC1=NS(=O)(=O)c2ccccc2N1 | 1.01
CCOc1cc2c(cc1OCC)C(c1ccc(C)cc1C)NCC2 (stereo not given) | 0.991
Cc1nnc(NC(=O)c2ccc(S(=O)(=O)N3CCCCCC3)cc2)o1 | 0.00198*
Cc1cccc(N2CCN(C(=O)CN3C(=O)CC(C)(C)S(=O)(=O)c4ccccc43)CC2C)c1 (stereo not given) | 0.994
COc1ccc(NC2c3ccccc3C(=O)N2c2ccc(C)cn2)cc1OC (stereo not given) | 0.94
CCc1ccc(NC(=O)CSc2nnc(-c3ccc(Cl)cc3Cl)o2)cc1 | 1.03
CCOc1ccccc1NC(=O)CCc1nc(-c2ccc(OC)cc2)no1 | 1.12
CCc1ccc(NC(=O)c2csc3c2CCCC3)cc1 | 1.15
c1csc(-c2nc3ccccn3c2Nc2ccc3c(c2)OCCO3)c1 | 0.773
CCC1=Nc2cc(C(=O)N3CCN(Cc4ccccc4)CC3)ccc2Sc2ccc(Cl)cc21 | 0.9
Cc1ccc(-c2nc3ccccn3c2Nc2ccc3c(c2)OCCO3)cc1 | 0.998
CCOC(=O)c1cc(-c2ccccc2)n(CCC(=O)NC2CCCC2)c1C | 1.01
Cc1ccc(S(=O)(=O)c2nc(-c3ccc(F)cc3)oc2SCC(=O)Nc2ccc(F)cc2)cc1 | 0.929
Cc1ccc(Nc2c(-c3c[nH]c4ccccc34)nc3cccc(C)n23)cc1 | 0.875
Cc1ccc2[nH]c3c(c2c1)CCCC3NCCCO (stereo not given) | 1.01
Cc1ccc(NC2c3ncccc3C(=O)N2Cc2ccc(F)cc2)cc1 (stereo not given) | 0.44*
CCOC(=O)c1[nH]cnc1C(=O)Nc1ccc(Br)cc1 | 0.976
CC1CCCN(S(=O)(=O)c2ccc(C(=O)Nc3nnc(C4CC4)o3)cc2)C1 (stereo not given) | 0.597
O=C(CC(C(=O)N1CCc2ccccc21)n1ccnc1)NC(c1ccccc1)c1ccccc1 (stereo not given) | 0.451*
Cc1ccc(C)c2[nH]c(=O)c(CCNC(=O)c3ccc(F)c(F)c3)cc12 | 0.973
COc1ccc(Cl)cc1NC(=O)c1c(NCc2cccs2)sc2c1CCCC2 | 0.817
CCOc1ccc(Nc2nc(-c3c(C)nc4sccn34)cs2)cc1 | 0.666
COc1ccc(CC(=O)Nc2c3c(nn2-c2cccc(C)c2C)CSC3)cc1OC | 0.865

Source: PubChem BioAssay
